# Screens deposited in PubChem by National Center for Advancing Translational Sciences (NCATS).
# D2 antag – HTS Assay for Allosteric Antagonists of the Human D2 Dopamine Receptor: Primary Screen for Antagonists | D(2) dopamine receptor (Homo sapiens), P14416 | 340,000 compounds, 2% hits | inhibition, % at 10 µM | HEK293 TREx D2 cells, calcium flux, dopamine EC80; in the data active = inhibition above about 30%; inactive = below that, where a call was filed
# Target sequence (P14416 whole entry, looked up): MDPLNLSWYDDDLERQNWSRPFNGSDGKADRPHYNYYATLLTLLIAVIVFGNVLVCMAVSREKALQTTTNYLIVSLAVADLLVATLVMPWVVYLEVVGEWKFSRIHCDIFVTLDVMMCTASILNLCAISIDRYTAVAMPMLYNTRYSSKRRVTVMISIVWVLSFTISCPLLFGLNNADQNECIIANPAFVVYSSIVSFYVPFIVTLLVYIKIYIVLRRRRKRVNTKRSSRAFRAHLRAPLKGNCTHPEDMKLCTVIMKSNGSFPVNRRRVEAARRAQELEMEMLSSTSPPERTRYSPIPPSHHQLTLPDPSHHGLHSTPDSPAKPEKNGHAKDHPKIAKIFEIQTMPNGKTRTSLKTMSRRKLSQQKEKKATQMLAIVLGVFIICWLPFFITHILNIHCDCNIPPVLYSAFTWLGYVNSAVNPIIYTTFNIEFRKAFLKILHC
#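 Tetracycline-induced HEK293 T-REx cells expressing D2 force-coupled to calcium signalling were dye-loaded, exposed to compound for 180 s, then challenged with an EC80 of dopamine; calcium flux was followed kinetically for a further 180 s.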
# D2 ag-1 – HTS Assay for Allosteric Agonists of the Human D2 Dopamine Receptor: Primary Screen for Agonists; D(2) dopamine receptor (Homo sapiens), P14416; HEK293 T-REx D2 cells, calcium flux agonist mode; activation, % at 2 µM; 340,000 compounds, 0.53% hits; AID 485358, 2010;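 active = activation over 3 SD above normal in the single-dose calcium agonist read, cut at about 30% in these data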
#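 In this primary screen, compounds producing a positive calcium signal within 180 s of addition to tetracycline-induced, force-coupled HEK293 Trex D2 cells are flagged; cells are dye-loaded with a no-wash calcium kit beforehand.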
# D2 ag-2 – Beta-Arrestin HTS for Positive Allosteric Modulators of the Human D2 Dopamine Receptor: Agonists. D(2) dopamine receptor (Homo sapiens), P14416. DiscoveRx PathHunter D2 beta-arrestin, luminescence, 90 min; 100% = 57 uM dopamine signal. activation, % (no concentration beside the values). 360,000 compounds, 0.084% hits. AID 624465, 2012; in the data active = activation above about 40%; inconclusive = between about 15% and that limit
#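 DiscoveRx PathHunter D2 beta-arrestin cells (2,100/well) attached overnight, then compound-stimulated 90 min at 37 C in HBSS/10 mM HEPES/0.1% Tween-20 buffer; beta-galactosidase complementation read by luminescence after 1 h at ambient temperature. Dopamine 57 uM final (EC100) as control.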
# D2 PAM-1 – HTS Assay for Positive Allosteric Modulators of the Human D2 Dopamine Receptor: Primary Screen for Potentiators. D(2) dopamine receptor (Homo sapiens), P14416. HEK293 T-REx D2, calcium flux, EC20 dopamine potentiation. potentiation, % at 10 µM. 340,000 compounds, 0.34% hits. AID 485347, 2010;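 active = potentiation over 3 SD above the plate norm, cut at about 30% in these data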
#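 Primary screen. Calcium kinetics in induced HEK293 T-REx D2 cells: compound pre-addition 180 s, EC20 dopamine, 180 s more.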
# D2 PAM-2 – Beta-Arrestin HTS for Positive Allosteric Modulators of the Human D2 Dopamine Receptor: Potentiators; D(2) dopamine receptor (Homo sapiens), P14416; DiscoveRx D2 beta-arrestin cells, luminescence, 90 min; 100% = 57 uM dopamine signal; potentiation, % (no concentration beside the values); 360,000 compounds, 0.23% hits; AID 624464, 2012; in the data active = potentiation above about 50%; inconclusive = mostly about 30% to 49%
#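 PathHunter D2 cells, attached overnight at 37 deg C, received compound in DMSO plus dopamine at EC20 (50 nM final) for 90 min at 37 deg C. Beta-arrestin recruitment was read as luminescence after 1 h with detection reagent at ambient temperature.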
# D3 ag – qHTS of D3 Dopamine Receptor Agonist: D3 Dopamine Receptor B-arrestin Agonist Confirmatory Assay; shares compounds with D2 ag-1; DiscoveRx D3 beta-arrestin cells, luminescence, 90 min; Potency, µM (titrated, usually from 76.9 µM), most hits filed as activators; 2,300 compounds, 4% hits; AID 720506, 2013; note: nearly all actives have a fitted effect of over 70% in size
# D2 ag-3 – qHTS of D3 Dopamine Receptor Agonist: D2 Dopamine Receptor B-arrestin Agonist Counterscreen; shares compounds with D2 ag-1; DiscoveRx PathHunter D2 beta-arrestin, luminescence, 90 min; response scale: percent relative to full dopamine signal; Potency, µM (highest dose often 76.9 µM), hits mostly activators; 2,300 compounds, 5.9% hits; note: nearly all actives have a fitted effect of over 70% in size
# A number is an active result; – = inactive; ? = inconclusive; · = no result shown; ! = a repeat was not active. A selection: hits, their analogues and other compounds. The true share with any hit is near 2.4%. Unless noted, calls come from the whole dose curve; as a rule, active = well fitted activation curve with a large enough effect; inconclusive = small, poorly fitted or top-dose-only effect; inactive = flat fitted curve, though single readings scatter.
SMILES,D2 antag,D2 ag-1,D2 ag-2,D2 PAM-1,D2 PAM-2,D3 ag,D2 ag-3
CCN(CC)C(=O)Cn1c(SCC(=O)Nc2ccc(C)c(C)c2)nc2ccccc21,·,–,·,–,·,·,·
CCN(C(=O)COC(=O)c1ccc(O)cc1O)c1c(N)n(Cc2ccccc2)c(=O)[nH]c1=O,–,–,–,–,–,–,–
CCN(C(=O)COC(=O)CCCOc1ccccc1)c1c(N)n(Cc2ccccc2)c(=O)[nH]c1=O,–,–,–,–,–,–,–
NC(=O)C1CCN(Cc2ccc(OCc3ccccc3)cc2)CC1,–,–,–,–,–,·,·
COc1ccc(NC(=O)CC2SC(N3CCOCC3)=NC2=O)c(OC)c1 (stereo not drawn),·,·,–,·,–,·,·
O=C(CN1CCN(c2ccc(O)cc2)CC1)Nc1ccc2c(c1)OCCCO2,–,35,–,–,–,40µM,35µM
N#Cc1c(-c2ccc(F)cc2)cc(-c2cccnc2)nc1N,·,·,–,·,–,·,·
O=C(CSCc1c[nH]c(=O)[nH]c1=O)OCC(=O)c1ccc(Br)cc1,·,·,–,·,–,–,–
O=C(CCN1CCN(c2ccccc2)CC1)Nc1ccccc1,53,73,–,–,–,–,–
Nc1nc(CSc2nnnn2-c2ccccc2)nc(N2CCCc3ccccc32)n1,–,–,–,–,–,·,·
COc1cc(/C=N/Nc2cc(C)nc(NS(=O)(=O)c3ccccc3)n2)ccc1O,–,–,–,–,–,–,–
CCCCNc1nc(CC(C)=O)ns1,30.2,50.2,–,–,–,–,–
CNc1nc(CC(C)=O)ns1,–,–,–,–,–,·,·
C[C@@H](CN1CCC(Cc2ccccc2)CC1)[C@@H](O)c1ccc(O)cc1,·,·,–,·,–,–,–
CCOc1ccc(N2C(=O)S/C(=C\c3ccc(O)c(OC)c3)C2=O)cc1,–,–,–,–,–,·,·
CCOC(=O)C1CCN(CC(=O)Nc2c(C(=O)OC)[nH]c3cccc(C)c23)CC1,–,–,–,–,–,–,–
COc1ccc(CNCC2COc3ccccc3O2)cc1 (stereo not drawn),140,63,–,–,–,–,–
CCOC(=O)C1CCN(Cc2cnc(NC(=O)OC)s2)CC1,–,60.3,–,–,–,–,–
COc1ccc(NC(=O)CCN2CCN(c3ccccc3F)CC2)c(OC)c1,86,90,49,–,–,?,?
CN1CCC2(CC1)C1CN(C)CC=C1C(C#N)=C(N)C2(C#N)C#N (stereo not drawn),–,45.6!,–,–,–,–,?
Cn1c(C(=O)NCCCN2CCN(c3ccccc3F)CC2)cc2c(=O)[nH]c3ccccc3c21,104.6,71.3,?,–,–,–,–
CC(C)NC(=O)Cc1ccc(Br)cc1,–,–,–,–,–,·,·
Nc1ccc(C(=O)N/N=C\c2ccc(OC(=O)c3ccccc3Cl)cc2)cc1,33,–,–,–,–,–,–
CC(=O)Nc1ccc(-c2ccnc3c2CC(C)(C(=O)NCc2ccc(F)c(F)c2)O3)cc1 (stereo not drawn),·,·,–,·,–,·,·
CCN1CCC(NC(=O)Nc2ccccc2C(=O)OC)CC1,–,–,–,–,–,·,·
SMILES,D2 antag,D2 ag-1,D2 ag-2,D2 PAM-1,D2 PAM-2,D3 ag,D2 ag-3
Cc1onc(-c2ccccc2)c1C(=O)NNC(=S)NC(=O)/C=C/c1ccccc1,–,31,–,–,–,–,–
CCNC(=S)NNC(=O)c1ccccc1OC(F)F,33,–,–,–,–,–,–
Nc1ccc(N2CCN(CCCCN3C(=O)C4CCCN4C3=O)CC2)cc1 (stereo not drawn),42.4,63.1,–,–,–,–,–
Cc1nc(SCc2cccc(F)c2)[nH]c(=O)c1C#N,·,·,–,·,–,–,–
O=C(NCc1cccs1)C1CCCN1C(=O)Nc1ccccc1 (stereo not drawn),–,–,–,–,–,·,·
CS(=O)(=O)n1nc(-c2ccco2)nc1NCc1ccccc1Cl,·,–,·,–,·,·,·
COC(=O)c1[nH]c2cc(C)ccc2c1NC(=O)CN1CCN(C(=O)c2ccco2)CC1,·,·,–,·,–,–,–
Fc1ccc(CN2CCN(c3ncccn3)CC2)c(F)c1,79.5,94.9,59.8,–,–,?,15.8µM
COC(=O)C/C=C/[C@@H](C)[C@@H](/C=N/OC[C@@H](C)[C@H](OCc1ccccc1)C(C)C)NS(=O)(=O)c1ccc(C)cc1,·,·,·,–,·,·,·
COc1ccccc1CN1CCN(C(=O)c2ccco2)CC1,85,80,67,–,53,?,10µM
Clc1ccc(CN2CCN(c3ncccn3)CC2)cc1Cl,77,80,65,–,–,?,14µM
CC(=O)c1ccc(NC(=O)C(C)N2CCN(C/C=C/c3ccccc3)CC2)cc1 (stereo not drawn),47,–,–,–,–,?,–
CCN(CC(=O)Nc1ccc(NC(C)=O)cc1)C(=O)c1ccccc1SCC(=O)N1CCCC1,·,·,–,·,–,–,–
Cc1nc(-c2cccnc2)sc1CCNS(=O)(=O)c1ccc(F)cc1,·,–,·,–,·,·,·
O=S(=O)(NCc1ccc(F)cc1)c1cc(Br)ccc1Br,–,–,–,–,–,–,–
OC1(Cc2cc(-c3ccccc3)no2)CCN(CCCc2ccccc2)CC1,73,46,–,–,–,?,–
COc1ccc(N=C2NC(=O)S/C2=C\c2ccc(N(C)C)cc2)cc1,–,–,–,–,–,–,–
Cc1ccccc1N(CC(N)=O)S(C)(=O)=O,–,–,–,–,–,·,·
CN(CC(=O)Nc1ccc(Cl)c(C(F)(F)F)c1)C(=O)C1CC(=O)N(CCc2ccccc2)C1 (stereo not drawn),–,–,–,–,–,–,–
